{"source": "PubChem BioAssay (Tox21)", "note": "Records with an inconclusive call do not appear. Entries that show only a call come without a potency. Calls of active or inactive are those of the source. Calls come from the whole dose curve. Potency is the fitted concentration of half-maximal effect."}
{"test": "qHTS assay to identify small molecule agonists of the AP-1 signaling pathway - cell viability counter screen (AID 1159525); note: nearly all actives have a fitted effect of over 55% in size", "conditions": "ME-180 AP-1-bla cells viability, ATP luminescence, 5 h; series mostly up to 76.8 µM", "how_it_was_run": "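ME-180 AP-1-bla, 2500 cells/well, Opti-MEM + 0.5% dialyzed FBS; overnight 37 °C; cpd 15-pt titration, 5 h 37 °C; CellTiter-Glo 30 min RT; luminescence read; normalised to TOAB and DMSO controls.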"}
{"smiles": "O=C(Nc1ccc(Cl)cc1)Nc1ccc(Cl)c(Cl)c1", "Potency": "inactive"}
{"smiles": "COC(C)COC(C)COC(C)CO", "note": "(stereo not given)", "Potency": "inactive"}
{"smiles": "CC(=O)CC/C=C(\\C)CCC=C(C)C", "Potency": "inactive"}
{"smiles": "Nc1ccc(Nc2ccccc2)cc1", "Potency": "inactive"}
{"smiles": "Nc1ncnc2nc[nH]c12", "Potency": "inactive"}
{"smiles": "OCCO", "Potency": "inactive"}
{"smiles": "O=C1OC2(c3cc(Br)c(O)c(Br)c3Oc3c2cc(Br)c(O)c3Br)c2c(Cl)c(Cl)c(Cl)c(Cl)c21", "Potency": "inactive"}
{"smiles": "CCCCOCCOCCO", "Potency": "inactive"}
{"smiles": "Cc1c(C(N)=O)cc([N+](=O)[O-])cc1[N+](=O)[O-]", "Potency": "inactive"}
{"smiles": "COc1ccc(C(=O)CC(=O)c2ccc(C(C)(C)C)cc2)cc1", "Potency": "inactive"}
{"smiles": "CCC(C)c1ccccc1O", "note": "(stereo not given)", "Potency": "inactive"}
{"smiles": "Nc1ccccc1N", "Potency": "inactive"}
{"smiles": "CC(=O)C1(C)CC2=C(CCCC2(C)C)CC1C", "note": "(stereo not given)", "Potency": "inactive"}
{"smiles": "OC1CCCCCCCCCCC1", "Potency": "inactive"}
{"smiles": "CCCCc1oc2ccccc2c1C(=O)c1cc(I)c(OCCN(CC)CC)c(I)c1", "Potency": "31.1 µM (active)"}
{"smiles": "Cc1c(OCC(F)(F)F)ccnc1CS(=O)c1nc2ccccc2[nH]1", "note": "(stereo not given)", "Potency": "inactive"}
{"smiles": "O=C(c1ccccc1)c1ccccc1O", "Potency": "inactive"}
{"smiles": "O=CCCCC=O", "Potency": "inactive"}
{"smiles": "NNc1ccc(C(=O)O)cc1", "Potency": "inactive"}
{"smiles": "O=Cc1ccccc1O", "Potency": "inactive"}
{"smiles": "Cc1cccc(N(C)C(=S)Oc2ccc3ccccc3c2)c1", "Potency": "inactive"}
{"smiles": "Cc1cc2nc3c(=O)[nH]c(=O)nc-3n(C[C@H](O)[C@H](O)[C@H](O)CO)c2cc1C", "Potency": "inactive"}
{"smiles": "COc1cccc2c1C(=O)c1c(O)c3c(c(O)c1C2=O)C[C@@](O)(C(=O)CO)C[C@@H]3O[C@H]1C[C@H](N)[C@H](O)[C@H](C)O1", "Potency": "inactive"}
{"smiles": "CN(C)C(=N)N=C(N)N", "Potency": "inactive"}
{"smiles": "CC(=O)O[C@]1(C(C)=O)CC[C@H]2[C@@H]3C=C(Cl)C4=CC(=O)[C@@H]5C[C@@H]5[C@]4(C)[C@H]3CC[C@@]21C", "Potency": "inactive"}
